Bioassay records (PubChem)
A selection: hits, their analogues and other compounds. The true share with any hit is near 15%.
Sm TGR block: S. mansoni TGR enzyme inhibition. Potency, µM (series often up to 114 µM), for inactives: at the highest dose activity change, negative = inhibition, most hits filed as inhibitors. 360,000 compounds, 3% hits. Q962Y6. purified TGR, DTNB reduction, TNB absorbance 405 nm; note: potency is the fitted concentration of half-maximal effect; % is set by controls: 0 for no effect and ±100 for the full control effect; nearly all actives have a fitted effect of over 60% in size
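First, TGR (20 nM dispensed) and NADPH were mixed with compound. Second, a 15 min room-temperature incubation followed. Third, further NADPH and then DTNB were added to start the reaction. Finally, TNB absorbance was monitored kinetically.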
HCMV inh: blocks human cytomegalovirus replication; HFF cells, HCMV-luciferase reporter, 72 h; active compounds read low; activity change, negative = inhibition, % at 57.5 µM; 410,000 compounds, 4.5% hits; AID 1259415; in the data active = activity change below about -60%; inconclusive = no clear call, values can overlap the other calls; inactive = above about -39%; note: % is set by controls: 0 for no effect and ±100 for the full control effect
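Compounds were evaluated in HFFs infected with an HCMV luciferase reporter virus (MOI 1 PFU/cell). Luciferase in lysates collected 72 h post infection served as the replication measure.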
Pf growth 96h: inhibits malaria parasite growth, 96 h. Potency, µM (highest dose often 28.7 µM), without a hit: at the highest dose activity change, negative = inhibition, hits mostly inhibitors. P. falciparum luciferase reporter growth, 96 h. 320,000 compounds, 6.9% hits; note: potency is the fitted concentration of half-maximal effect; % is set by controls: 0 for no effect and ±100 for the full control effect
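Readout is luminescence from an integrated firefly luciferase in P. falciparum. Red cells, 2% hematocrit and 0.05% parasitemia final, were cultured with compound through two parasite generations (96 hours) at 37 C, 5% CO2.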
SARS PLP yeast: SARS-CoV PLP inhibition in yeast. S. cerevisiae expressing SARS-CoV PLpro, growth rescue. Potency, µM (doses to about 32.9 µM), inactives show top-dose activity, positive = growth rescue, hits mostly activators. AID 485353. 330,000 compounds, 0.19% hits; calls by dose curve; note: potency is the fitted concentration of half-maximal effect; 0% is about no effect; nearly all actives have a fitted effect of over 55% in size
Pf growth 48h: inhibits P. falciparum growth in the first generation, 48 h | Potency, µM (titrated, usually from 28.7 µM), for the others: at the highest dose activity change, negative = inhibition, hits mostly inhibitors | P. falciparum luciferase growth in erythrocytes, 48 h | 310,000 compounds, 5.9% hits; note: potency is the fitted concentration of half-maximal effect; % is set by controls: 0 for no effect and ±100 for the full control effect
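Growth was read as firefly luciferase luminescence after a 48 h, 37 C, 5% CO2 exposure of compounds to reporter-bearing P. falciparum cultures (0.1% parasitemia, 2% hematocrit final) in Albumax-supplemented RPMI 1640.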
HCV inhibitor: HCV inhibition. Potency, µM (titrated, usually from 41.8 µM), for inactives: at the highest dose activity change, negative = inhibition, hits mostly inhibitors. Huh7.5.1 HCVcc-Cre infection, luciferase reporter, 44 h. 340,000 compounds, 3.4% hits; note: potency is the fitted concentration of half-maximal effect; % is set by controls: 0 for no effect and ±100 for the full control effect
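Compounds are dispensed onto cells plated 4 h earlier at 1,000 per well, with HCVcc-Cre virus (about 0.5 moi) added next. Following 44 h of culture, luminescent signal is measured for 15 sec after 15 min with substrate at room temperature.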
* = called active by the depositor; ? = inconclusive; . = not tested or not shown; [ ] = dose if it differs, or a comment. Unless noted, calls come from the whole dose curve; as a rule, active = well fitted curve in the direction sought with a large enough effect; inconclusive = small, poorly fitted or top-dose-only effect, or another doubt; inactive = no such curve, though single readings can be large; an effect the other way counts as inactive or inconclusive.

SMILES	Sm TGR block	HCMV inh	Pf growth 96h	SARS PLP yeast	Pf growth 48h	HCV inhibitor
CCOC(=O)C1=C(C)OC(N)=C(C#N)C1c1ccoc1 (stereo unspecified)	32µM*	14	8%	21%	-5%	2%
Cc1ccc(S(=O)(=O)N2CCN(C(=O)N(C)C)CC2)cc1C	-19%	-10	.	0%	-8%	?
Cc1ccc(NC(CC(=O)c2ccccc2)c2ccc(F)cc2)cc1 (stereo unspecified)	0%	-26	46%	4%	36%	8%
Cc1cccc2cc3c(nc12)SC(=NCC1CCCO1)N(Cc1ccco1)C3 (stereo unspecified)	?	.	-6%	-14%	4.1µM*	?
Cc1ccc(-c2cc(C(=O)N3CC(C)OC(C)C3)c3ccccc3n2)o1 (stereo unspecified)	40µM*	13	1%	-4%	-1%	13%
Cc1cccc(N2CCN(C3=NC(=O)C(Cc4ccccc4)S3)CC2)c1 (stereo unspecified)	-5%	-24	12µM*	-5%	-14%	-9%
COC(=O)c1cccnc1Oc1ccccc1	16%	36	0.66µM*	0%	?	6%
CCc1ccc(-c2cc(C(F)(F)F)n3nc(C(=O)Nc4c(C)nn(Cc5ccc(F)cc5)c4C)cc3n2)s1	11%	-37	3%[5.75 µM]	10%	?	1.6µM*
CCC(=O)NC(c1ccccc1)c1c(OC(C)=O)ccc2ccccc12 (stereo unspecified)	0%	-17	10µM*	-1%	?	0%
O=C(CN1CCC(NC(=O)C2CCCCC2)CC1)Nc1cccc(F)c1	-6%	-18	22%	-10%	-12%	-14%
CCOc1ccc(C2CC(c3cccc(Cl)c3)n3nc(N)nc3N2)cc1 (stereo unspecified)	-13%	-19	3.7µM*	-6%	4%	4%
O=C(Nc1ccccc1Br)c1cc(S(=O)(=O)NC2CCCCC2)ccc1F	2%	17	.	.	.	.
CCCC(c1nnnn1Cc1cccs1)N1CCN(C)CC1 (stereo unspecified)	.	-33	21%	1%	-13%	?
CCCCCn1c(CCCNC(=O)c2ccccc2)nc2ccccc21	0%	-27	.	.	.	.
COc1ccc(/C=C(\NC(=O)c2ccc(C)cc2)C(=O)Nc2c(C)n(C)n(-c3ccccc3)c2=O)cc1	0%	-10	-22%	0%	-28%	5%
C[N+]1(CC(O)COCC2COc3ccccc3O2)CCOCC1 (stereo unspecified)	-6%	?	-10%	2%	-26%	26%
CCn1cc(C(=O)NCc2cccnc2)c(=O)c2cc(F)c(N3CCN(C(=O)c4ccco4)CC3)cc21	-21%	-37	.	4%	?	?
CCN(CC)S(=O)(=O)c1cccc(NC(=O)c2ccc(SC)cc2OC)c1	-2%	?	?	-1%	?	11µM*
O=C(COC(=O)C1CCCO1)Nc1cccc(C(F)(F)F)c1 (stereo unspecified)	-31%	8	7.4µM*	-1%	2%	-6%
CC1CC2=C(NC(=S)NC2c2cccc(F)c2)/C(=C/c2cccc(F)c2)C1 (stereo unspecified)	?	-17	6%	1%	?	10µM*
COc1ccc(-c2onc3ccc(C(=O)/C=C/N(C)C)cc23)cc1	5%	25	?	-4%	10µM*	-18%
COc1ccc(NC(=O)CN(C)C(=O)/C=C/c2ccc(S(=O)(=O)N3CCCCCC3)cc2)cc1	-23%	-77*	-8%	.	12µM*	?
c1csc(-c2nn3c(Cn4cnc5ccccc54)nnc3s2)c1	3%	-1	-5%	-6%	-19%	-12%
CC(=O)c1ccc(NC(=O)C2Cc3ccccc3CN2C(=O)c2ccccc2)cc1 (stereo unspecified)	-1%	36	15µM*	-3%	-21%	13%
COC(=O)[C@@]12C[C@@H](CC(=O)N3CCCC3)C(=O)N(Cc3ccco3)C1=CCC(C)(C)C2	.	-13	.	.	.	.
SMILES	Sm TGR block	HCMV inh	Pf growth 96h	SARS PLP yeast	Pf growth 48h	HCV inhibitor
CCCS(=O)(=O)c1c(S(=O)(=O)CCC)c2cc(CC)ccn2c1C(=O)c1ccc(Cl)cc1	-8%	2	.	.	.	.
Cc1cccc(NC(=O)N2CCCC2C(=O)Nc2ccccc2)c1 (stereo unspecified)	-3%	-38	-21%	0%	?	31%
O=C(C=Cc1ccccn1)c1ccccc1O	.	-80*	.	.	.	8%
Cc1ccccc1NC(=O)CCCN1C(=O)C2CC=CCC2C1=O (stereo unspecified)	-23%	45	31%	?	2%	6%
CCSc1ncc(Cl)c(C(=O)Nc2nc3ccc(S(C)(=O)=O)cc3s2)n1	-6%	-26	.	.	.	.
Cc1ccc(CNC(=O)c2ccc(N3CCC4(CC3)CC(c3ccccc3)=NO4)c(NC(=O)c3ccc(Cl)c([N+](=O)[O-])c3)c2)cc1	-1%	7	?	-6%	?	11µM*
O=C(NC(=S)Nc1ccc(S(=O)(=O)N2CCCCC2)cc1)c1cccs1	?	-15	6%	20%	8%	?
O=C(Nc1ccccc1F)Nc1cc(S(=O)(=O)N2CCOCC2)ccc1N1CCCC1	-2%	-3	0%	-3%	-2%	0%
CCCS(=O)(=O)NC(=O)C1(C)CCCN(C(=O)c2ccc3ccccc3n2)C1 (stereo unspecified)	.	3	.	.	.	.
Cc1ccc(-c2ccc(CCC(=O)O)n2NC(=O)c2ccco2)cc1	?	18	-18%	4%	12%	-4%
CCN1CCn2c3c(c4cc(C)ccc42)CCCC31 (stereo unspecified)	-29%	-18	55%	-2%	8.3µM*	?
O=C(O)c1ccccc1OC(C(=O)Nc1cc(Cl)cc(Cl)c1)c1ccccc1 (stereo unspecified)	0%	11	?	0%	12µM*	-15%
CN(C)c1ccc(/C=c2/sc3n(c2=O)NC2(c4ccccc4)N(C)C(=O)N(C)C2(c2ccccc2)N=3)cc1 (stereo unspecified)	1%	.	?	0%	-17%	.
O=C(COC(=O)CSc1ccc(Cl)cc1)NCCc1ccccc1	-4%	-30	2%	-2%	23%	-3%
Cc1cc(C)c2nc(Nc3nc(-c4ccccc4)cc(=O)[nH]3)nc(C)c2c1	-7%	-9	3.7µM*	1%	1.7µM*	?
COc1ccccc1NS(=O)(=O)c1cccc(NC(=O)CCNC(=O)c2ccccc2OC)c1	1%	-6	12µM*	0%	9.3µM*	?
COc1cccc(CN(CC2CCCO2)S(=O)(=O)c2ccc(-n3cnnn3)c(OC)c2)c1 (stereo unspecified)	16%	-15	11%	0%	?	-17%
CCN1C(=O)[C@H]2[C@@H](c3ccc(-c4ccc(F)cc4)c(OC)c3)N3CCCC[C@@]3(C(=O)OC)[C@H]2C1=O	.	-9	.	-1%	.	?
Cc1ccc(N2CCN(C(=O)NCc3noc4ccccc34)CC2C)cc1 (stereo unspecified)	2%	-9	.	.	.	.
O=C(CSc1ccc([N+](=O)[O-])cn1)Nc1cc(C(F)(F)F)ccc1N1CCOCC1	3%	-30	-25%	1%	5.2µM*	.
NC(=S)Nc1cccc(-c2n[nH]c(=S)o2)c1	6%	?	3%	-1%	1%	14%
